Reference: ChEMBL document CHEMBL1961873, “Compounds: GSK PKIS; Assays: Nanosyn kinase panel” (2012)

Legend:
[1] = target: Tyrosine-protein kinase Fyn (Homo sapiens) (UniProt P06241); conditions: at 1 µM
[2] = target: Tyrosine-protein kinase HCK (Homo sapiens) (UniProt P08631); conditions: at 0.1 µM
[3] = target: Tyrosine-protein kinase HCK (Homo sapiens) (UniProt P08631); conditions: at 1 µM
[4] = target: Insulin-like growth factor 1 receptor (Homo sapiens) (UniProt P08069); conditions: at 0.1 µM
[5] = target: Insulin-like growth factor 1 receptor (Homo sapiens) (UniProt P08069); conditions: at 1 µM
[6] = target: Insulin receptor (Homo sapiens) (UniProt P06213); conditions: at 0.1 µM
[7] = target: Insulin receptor (Homo sapiens) (UniProt P06213); conditions: at 1 µM
[8] = target: Insulin receptor-related protein (Homo sapiens) (UniProt P14616); conditions: at 0.1 µM
[9] = target: Insulin receptor-related protein (Homo sapiens) (UniProt P14616); conditions: at 1 µM
[10] = target: T1, Tyrosine-protein kinase ITK/TSK (Homo sapiens) (UniProt Q08881); conditions: at 0.1 µM
T1 sequence (whole entry): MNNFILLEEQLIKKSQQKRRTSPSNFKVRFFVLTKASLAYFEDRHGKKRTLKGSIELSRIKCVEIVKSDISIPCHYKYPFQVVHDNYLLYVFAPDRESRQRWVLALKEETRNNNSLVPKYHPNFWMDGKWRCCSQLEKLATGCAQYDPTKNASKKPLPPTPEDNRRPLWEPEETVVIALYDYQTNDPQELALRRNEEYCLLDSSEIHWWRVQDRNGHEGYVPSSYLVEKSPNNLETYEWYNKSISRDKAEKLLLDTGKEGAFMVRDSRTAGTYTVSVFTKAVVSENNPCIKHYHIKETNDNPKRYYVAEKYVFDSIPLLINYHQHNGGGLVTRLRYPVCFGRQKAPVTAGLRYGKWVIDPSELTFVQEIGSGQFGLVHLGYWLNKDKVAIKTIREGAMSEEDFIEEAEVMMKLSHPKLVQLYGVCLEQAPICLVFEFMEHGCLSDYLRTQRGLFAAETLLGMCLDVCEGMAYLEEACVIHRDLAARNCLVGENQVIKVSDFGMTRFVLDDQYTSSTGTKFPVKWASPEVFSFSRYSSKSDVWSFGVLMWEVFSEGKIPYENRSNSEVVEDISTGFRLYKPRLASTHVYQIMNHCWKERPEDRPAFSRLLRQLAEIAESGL

[11] = target: T1, Tyrosine-protein kinase ITK/TSK (Homo sapiens); conditions: at 1 µM
[12] = target: Tyrosine-protein kinase JAK1 (Homo sapiens) (UniProt P23458); conditions: at 0.1 µM
[13] = target: Tyrosine-protein kinase JAK1 (Homo sapiens) (UniProt P23458); conditions: at 1 µM
[14] = target: Tyrosine-protein kinase JAK2 (Homo sapiens) (UniProt O60674); conditions: at 0.1 µM
[15] = target: Tyrosine-protein kinase JAK2 (Homo sapiens) (UniProt O60674); conditions: at 1 µM
[16] = target: T2, Tyrosine-protein kinase JAK3 (Homo sapiens) (UniProt P52333); conditions: at 0.1 µM
T2 sequence (whole entry): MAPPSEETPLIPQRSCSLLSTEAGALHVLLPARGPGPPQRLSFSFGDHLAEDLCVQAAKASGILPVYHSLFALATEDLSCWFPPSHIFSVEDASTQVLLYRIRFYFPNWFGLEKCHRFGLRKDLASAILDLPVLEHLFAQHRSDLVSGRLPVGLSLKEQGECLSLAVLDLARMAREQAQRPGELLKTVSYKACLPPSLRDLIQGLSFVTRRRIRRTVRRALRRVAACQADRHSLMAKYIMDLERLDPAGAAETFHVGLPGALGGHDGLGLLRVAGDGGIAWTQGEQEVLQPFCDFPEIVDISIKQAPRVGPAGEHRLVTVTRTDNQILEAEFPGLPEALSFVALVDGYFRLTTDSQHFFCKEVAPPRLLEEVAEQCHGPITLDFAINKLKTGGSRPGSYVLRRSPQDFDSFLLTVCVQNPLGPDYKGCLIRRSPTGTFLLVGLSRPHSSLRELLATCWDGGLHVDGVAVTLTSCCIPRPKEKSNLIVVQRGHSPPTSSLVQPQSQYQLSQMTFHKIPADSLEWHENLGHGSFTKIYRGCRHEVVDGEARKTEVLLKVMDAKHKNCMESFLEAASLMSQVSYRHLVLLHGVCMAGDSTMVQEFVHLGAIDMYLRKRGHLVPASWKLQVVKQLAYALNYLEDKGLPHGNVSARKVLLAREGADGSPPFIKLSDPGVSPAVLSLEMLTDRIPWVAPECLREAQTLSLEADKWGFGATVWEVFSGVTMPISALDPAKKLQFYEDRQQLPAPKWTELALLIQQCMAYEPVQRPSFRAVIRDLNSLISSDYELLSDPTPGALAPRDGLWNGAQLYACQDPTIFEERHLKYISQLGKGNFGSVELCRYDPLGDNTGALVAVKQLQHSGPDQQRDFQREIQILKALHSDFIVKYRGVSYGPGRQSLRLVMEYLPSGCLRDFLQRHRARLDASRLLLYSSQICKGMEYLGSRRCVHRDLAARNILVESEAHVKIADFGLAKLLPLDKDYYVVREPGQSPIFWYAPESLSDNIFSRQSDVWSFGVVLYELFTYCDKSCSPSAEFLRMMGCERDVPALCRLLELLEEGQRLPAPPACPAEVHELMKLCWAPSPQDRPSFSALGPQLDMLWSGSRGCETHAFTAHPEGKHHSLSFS

[17] = target: T2, Tyrosine-protein kinase JAK3 (Homo sapiens); conditions: at 1 µM
[18] = target: Vascular endothelial growth factor receptor 2 (Homo sapiens) (UniProt P35968); conditions: at 0.1 µM
[19] = target: Vascular endothelial growth factor receptor 2 (Homo sapiens) (UniProt P35968); conditions: at 1 µM
[20] = target: Mast/stem cell growth factor receptor Kit (Homo sapiens) (UniProt P10721); conditions: at 0.1 µM;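 note: values are mean inhibition of KIT, from the GSK PKIS dataset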
Sequence of Mast/stem cell growth factor receptor Kit (Homo sapiens) (P10721 whole entry): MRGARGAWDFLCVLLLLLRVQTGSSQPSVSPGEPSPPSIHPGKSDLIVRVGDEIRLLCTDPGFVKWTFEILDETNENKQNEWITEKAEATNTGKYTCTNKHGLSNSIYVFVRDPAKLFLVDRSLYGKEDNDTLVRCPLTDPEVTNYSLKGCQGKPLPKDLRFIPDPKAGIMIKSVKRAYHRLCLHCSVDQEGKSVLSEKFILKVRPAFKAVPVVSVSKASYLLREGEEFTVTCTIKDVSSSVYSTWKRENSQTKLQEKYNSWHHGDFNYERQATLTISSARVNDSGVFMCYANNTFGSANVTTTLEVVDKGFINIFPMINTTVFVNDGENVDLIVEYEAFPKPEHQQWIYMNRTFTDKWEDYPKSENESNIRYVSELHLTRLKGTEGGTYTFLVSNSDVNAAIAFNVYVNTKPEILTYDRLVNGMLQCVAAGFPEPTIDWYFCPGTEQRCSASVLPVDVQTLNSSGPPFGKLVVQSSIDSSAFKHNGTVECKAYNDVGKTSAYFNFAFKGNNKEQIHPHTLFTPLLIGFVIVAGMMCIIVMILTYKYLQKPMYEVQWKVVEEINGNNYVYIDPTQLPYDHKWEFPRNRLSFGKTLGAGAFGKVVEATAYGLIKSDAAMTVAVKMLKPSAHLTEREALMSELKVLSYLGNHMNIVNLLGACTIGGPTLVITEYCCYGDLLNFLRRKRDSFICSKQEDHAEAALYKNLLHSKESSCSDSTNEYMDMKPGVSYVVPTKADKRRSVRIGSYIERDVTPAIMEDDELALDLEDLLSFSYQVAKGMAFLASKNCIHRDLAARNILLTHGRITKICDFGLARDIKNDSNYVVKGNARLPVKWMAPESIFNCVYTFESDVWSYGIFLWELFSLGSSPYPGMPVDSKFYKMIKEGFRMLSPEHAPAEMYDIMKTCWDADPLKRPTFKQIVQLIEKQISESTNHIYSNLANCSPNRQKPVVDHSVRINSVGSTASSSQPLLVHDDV

Sequence of Tyrosine-protein kinase Fyn (Homo sapiens) (P06241 2-537 limits assumed): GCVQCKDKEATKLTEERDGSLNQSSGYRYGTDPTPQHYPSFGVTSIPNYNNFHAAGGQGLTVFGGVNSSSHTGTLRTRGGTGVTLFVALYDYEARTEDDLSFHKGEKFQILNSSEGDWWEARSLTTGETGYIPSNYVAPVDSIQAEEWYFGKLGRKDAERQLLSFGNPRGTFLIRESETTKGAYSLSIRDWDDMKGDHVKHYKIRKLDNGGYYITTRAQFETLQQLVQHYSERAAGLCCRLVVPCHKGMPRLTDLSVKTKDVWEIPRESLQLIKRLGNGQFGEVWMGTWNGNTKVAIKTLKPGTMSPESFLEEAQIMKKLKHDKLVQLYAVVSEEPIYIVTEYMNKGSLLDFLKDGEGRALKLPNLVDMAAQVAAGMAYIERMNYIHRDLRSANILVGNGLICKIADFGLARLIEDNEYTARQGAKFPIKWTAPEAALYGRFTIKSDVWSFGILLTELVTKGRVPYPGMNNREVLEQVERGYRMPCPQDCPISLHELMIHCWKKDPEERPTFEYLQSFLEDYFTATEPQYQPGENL
Sequence of Insulin receptor-related protein (Homo sapiens) (P14616 27-742 limits assumed): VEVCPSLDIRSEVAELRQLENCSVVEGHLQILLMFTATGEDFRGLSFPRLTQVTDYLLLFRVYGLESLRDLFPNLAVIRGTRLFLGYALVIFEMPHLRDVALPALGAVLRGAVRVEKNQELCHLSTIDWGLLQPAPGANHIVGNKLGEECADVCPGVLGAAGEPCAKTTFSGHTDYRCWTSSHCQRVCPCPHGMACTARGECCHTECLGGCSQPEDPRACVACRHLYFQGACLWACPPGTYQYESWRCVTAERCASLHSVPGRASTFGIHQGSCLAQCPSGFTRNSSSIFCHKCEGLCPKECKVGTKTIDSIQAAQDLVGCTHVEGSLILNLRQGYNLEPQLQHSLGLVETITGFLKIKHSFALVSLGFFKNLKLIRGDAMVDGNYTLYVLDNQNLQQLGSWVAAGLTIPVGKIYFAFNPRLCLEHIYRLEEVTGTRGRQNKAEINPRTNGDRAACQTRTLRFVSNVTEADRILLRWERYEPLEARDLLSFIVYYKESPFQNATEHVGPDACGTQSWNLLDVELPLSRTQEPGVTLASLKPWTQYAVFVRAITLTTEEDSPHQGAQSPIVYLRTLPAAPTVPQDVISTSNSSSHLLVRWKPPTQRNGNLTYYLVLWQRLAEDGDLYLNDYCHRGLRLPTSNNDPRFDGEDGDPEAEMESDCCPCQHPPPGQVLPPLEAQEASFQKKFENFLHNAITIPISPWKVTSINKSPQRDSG
Sequence of Insulin receptor-related protein (Homo sapiens) (P14616 747-1297 limits assumed): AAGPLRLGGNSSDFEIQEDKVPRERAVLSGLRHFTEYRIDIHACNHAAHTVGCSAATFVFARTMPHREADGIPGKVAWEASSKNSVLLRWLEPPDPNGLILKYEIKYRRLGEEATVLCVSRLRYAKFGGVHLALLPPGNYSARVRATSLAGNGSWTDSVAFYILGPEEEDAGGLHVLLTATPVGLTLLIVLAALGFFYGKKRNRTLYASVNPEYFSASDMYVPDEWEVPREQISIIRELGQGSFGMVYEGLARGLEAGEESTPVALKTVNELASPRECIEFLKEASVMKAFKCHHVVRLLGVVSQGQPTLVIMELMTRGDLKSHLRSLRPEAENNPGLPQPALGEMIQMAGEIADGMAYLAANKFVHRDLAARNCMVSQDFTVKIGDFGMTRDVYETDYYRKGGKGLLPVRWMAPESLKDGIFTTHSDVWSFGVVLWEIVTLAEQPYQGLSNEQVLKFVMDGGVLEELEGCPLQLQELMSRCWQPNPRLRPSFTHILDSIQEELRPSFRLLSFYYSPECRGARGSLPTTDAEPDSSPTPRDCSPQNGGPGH
Sequence of Tyrosine-protein kinase HCK (Homo sapiens) (P08631 2-526 limits assumed): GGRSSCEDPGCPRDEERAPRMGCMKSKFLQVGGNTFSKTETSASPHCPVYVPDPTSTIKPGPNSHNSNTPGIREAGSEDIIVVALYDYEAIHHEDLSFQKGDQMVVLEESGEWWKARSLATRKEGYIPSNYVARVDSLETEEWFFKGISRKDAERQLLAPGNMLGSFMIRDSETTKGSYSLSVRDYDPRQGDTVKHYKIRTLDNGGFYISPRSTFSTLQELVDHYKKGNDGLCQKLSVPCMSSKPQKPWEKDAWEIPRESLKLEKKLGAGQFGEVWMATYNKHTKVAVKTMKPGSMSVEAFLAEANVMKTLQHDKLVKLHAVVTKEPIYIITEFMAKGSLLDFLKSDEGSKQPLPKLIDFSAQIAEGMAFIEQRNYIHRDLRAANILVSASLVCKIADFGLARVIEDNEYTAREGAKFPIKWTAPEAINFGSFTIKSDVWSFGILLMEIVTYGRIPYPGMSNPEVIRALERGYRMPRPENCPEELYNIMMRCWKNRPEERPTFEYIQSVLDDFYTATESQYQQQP
Sequence of Tyrosine-protein kinase JAK1 (Homo sapiens) (P23458 whole entry): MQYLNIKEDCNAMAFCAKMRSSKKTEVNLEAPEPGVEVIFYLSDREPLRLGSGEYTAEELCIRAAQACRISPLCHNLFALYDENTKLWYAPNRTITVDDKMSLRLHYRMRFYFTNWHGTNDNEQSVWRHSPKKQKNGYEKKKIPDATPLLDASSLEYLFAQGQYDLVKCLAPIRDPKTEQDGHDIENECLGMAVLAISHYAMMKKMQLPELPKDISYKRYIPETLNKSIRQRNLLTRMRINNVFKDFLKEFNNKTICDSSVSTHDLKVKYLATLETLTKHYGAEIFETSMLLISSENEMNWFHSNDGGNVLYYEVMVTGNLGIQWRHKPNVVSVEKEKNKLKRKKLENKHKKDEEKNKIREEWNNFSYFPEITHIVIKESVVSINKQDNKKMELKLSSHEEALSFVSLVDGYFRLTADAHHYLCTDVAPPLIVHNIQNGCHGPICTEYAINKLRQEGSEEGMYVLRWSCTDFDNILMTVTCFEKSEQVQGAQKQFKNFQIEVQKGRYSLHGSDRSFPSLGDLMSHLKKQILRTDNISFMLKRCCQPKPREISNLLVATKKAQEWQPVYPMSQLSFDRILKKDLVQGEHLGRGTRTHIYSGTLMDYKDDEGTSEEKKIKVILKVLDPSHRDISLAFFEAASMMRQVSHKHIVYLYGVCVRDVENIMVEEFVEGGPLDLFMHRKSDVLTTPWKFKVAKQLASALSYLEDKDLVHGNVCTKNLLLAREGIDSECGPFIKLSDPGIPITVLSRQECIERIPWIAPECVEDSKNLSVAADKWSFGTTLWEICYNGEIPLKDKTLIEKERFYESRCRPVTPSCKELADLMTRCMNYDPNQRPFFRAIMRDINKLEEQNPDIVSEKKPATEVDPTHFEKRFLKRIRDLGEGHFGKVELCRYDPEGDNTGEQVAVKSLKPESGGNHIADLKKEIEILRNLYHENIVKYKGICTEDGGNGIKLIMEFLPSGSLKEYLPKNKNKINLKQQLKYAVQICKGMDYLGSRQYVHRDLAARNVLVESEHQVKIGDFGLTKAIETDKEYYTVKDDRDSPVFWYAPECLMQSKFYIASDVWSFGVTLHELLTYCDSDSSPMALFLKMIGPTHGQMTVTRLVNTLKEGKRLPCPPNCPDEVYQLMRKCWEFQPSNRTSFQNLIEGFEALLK

Row | SMILES | inhibition [1] | inhibition [2] | inhibition [3] | inhibition [4] | inhibition [5] | inhibition [6] | inhibition [7] | inhibition [8] | inhibition [9] | inhibition [10] | inhibition [11] | inhibition [12] | inhibition [13] | inhibition [14] | inhibition [15] | inhibition [16] | inhibition [17] | inhibition [18] | inhibition [19] | inhibition [20]
1 | Cc1ccc2c(-c3ccnc(Nc4ccc5c(c4)OCCO5)n3)c(-c3ccc(C(F)(F)F)cc3)nn2n1 | 5.39% | 1.01% | 2.01% | -4.21% | 0.39% | -0.36% | 1.45% | 1.35% | 0.34% | -1.23% | 1.1% | 1.09% | 1.09% | 0.16% | -1.16% | -2.23% | 1.23% | -0.67% | 2.81% | -0.52%
2 | CS(=O)(=O)Nc1cccc(-c2ccc3c(NC(=O)C4CC4)n[nH]c3c2)c1 | 3.25% | 3.53% | 3.03% | 1.3% | -1.63% | 2.96% | 4.14% | -0.36% | -1.26% | 0.53% | 1.71% | 0.09% | 0.48% | 0.43% | 1.32% | -0.13% | 2.96% | 1.1% | 7.91% | -1.41%
3 | Oc1cccc(-c2nc(-c3ccccc3)[nH]c2-c2ccncc2)c1 | 17.9% | 13.7% | 51.2% | 2.68% | 5.15% | 1.16% | 2.18% | 2.79% | 0.88% | 1.78% | 1.61% | 9.17% | 5.42% | 1.43% | 2.51% | 0.73% | 9.09% | 30.8% | 70.9% | 4.95%
4 | COc1cccc(-n2ncc3c(N/N=C/c4ccc(S(C)(=O)=O)cc4)ncnc32)c1 | 69.8% | 17% | 55.7% | -6.32% | -5.27% | 2.59% | 1.06% | 0.2% | 0.63% | -2.33% | 0.29% | 1.39% | 6.92% | 1.22% | 11.5% | -4.07% | 5.53% | 31.4% | 66.4% | 16%
5 | COc1cccc(-n2nc(C)c3c(N/N=C(\C)c4ccncc4)ncnc32)c1 | 4.54% | 1.01% | 3.38% | -0.28% | 0.73% | 2.42% | 0.25% | -2% | -2.33% | 0.43% | -0.01% | 0.91% | 4.07% | -0.64% | 1.79% | -1.14% | 0.38% | 1.62% | 4.01% | 1.56%
6 | NC(=O)c1cccc(Nc2nccc(Nc3cccc(F)c3)n2)c1 | 43.2% | 3.16% | 30.8% | 1.8% | 20.9% | 4.46% | 21.1% | -0.57% | 1.15% | -0.24% | 2.4% | 3.17% | 32% | 2.34% | 46.6% | -1.62% | 2.72% | 5.1% | 44.7% | 42.5%
7 | O=C1Nc2ccccc2/C1=C/Nc1ccc2[nH]c(=O)[nH]c2c1 | 10.9% | 7.89% | 21.5% | 7.08% | 24.8% | 8.02% | 32.4% | 3.85% | 6.41% | 1.78% | 5.35% | 3.96% | 20.8% | 1.12% | 1.93% | -1.44% | 8.66% | 13.7% | 48.1% | 
